Most compounds without a hit are left out; they make up all but 7.1% or so of the library.
MARV entry inh = blocks Marburg virus binding or cell entry; Marburg virus pseudotype entry/binding inhibition, cell-based; Potency, µM (titrated, usually from 49.2 µM), without a hit: top-dose activity change, negative = inhibition, usual class: inhibitors; 18,000 tested, 6.5% active
Lassa entry = Lassa virus entry inhibition; Potency, µM (doses to about 49.2 µM), inactives show at the top dose activity change, negative = inhibition, actives largely listed as inhibitors; 18,000 tested, 4.1% active; Lassa virus pseudotyped entry inhibition, cell-based qHTS
* hit, by the source's call; ? = inconclusive; · = no result shown; ! = a repeat was not active; [ ] = another dose, or the depositor's remark. Calls follow the shape of the full dose curve; tested in HEK293 cells. % is scaled to controls: 0 for no effect and ±100 for the full control effect; potency is read from the fitted curve at half-maximal effect.

SMILES	MARV entry inh	Lassa entry
C=CCOC(=O)N[C@H](c1ccccc1)[C@H](C)C=CCC(=O)OC	9%[8.59 µM]	7%[8.59 µM]
CCN(CC)CCOc1ccccc1OC	-5%	-4%
COc1ccc2cc1Oc1ccc(cc1)CC1c3cc(c(OC)cc3CCN1C)Oc1c(OC)c(OC)c(OC)c3c1C(C2)N(C)CC3 (centres undefined)	10µM*	?
C[C@]12CCC3C(CC[C@]4(O)CC(O)CC[C@@]34C=O)[C@]1(O)CCC2C1=CC(=O)OC1 (some centres undefined)	10µM*	11µM*
Cc1c(F)c(N2CCNC(C)C2)cc2c1c(=O)c(C(=O)O)cn2C1CC1 (centres undefined)	3%	-1%
Clc1ccc(C(OCCN2CCCCC2)c2ccccc2)cc1 (centres undefined)	13µM*	?
Cc1ccccc1OCC(O)CNCCOc1ccc(C(N)=O)cc1 (centres undefined)	-4%	-1%
COc1cc(-c2cc(C)c3cccc(OC)c3n2)cc2c1OCCN(C(=O)CCn1nc(C)cc1C)C2	5%	-34%
CC(CCN1CCCc2nc(C)c(C)cc21)=NO[C@@H](C)c1cc(-c2c(C)cc(C)cc2C)no1	-9%[8.59 µM]	11%[8.59 µM]
CCCCCCCC/C=C/CCCCCCCC(=O)NCCOP(=O)(O)O	13%	-3%
Cc1ccc(S(=O)(=O)/C=C\C#N)cc1	10µM*	16µM*
COc1ccc(/C=C/C(=O)NCC2Cc3cc(Cl)cc(-c4ncccn4)c3O2)cc1 (centres undefined)	4%	-8%
O=C(OC1Cc2c(O)cc(O)cc2OC1c1cc(O)c(O)c(O)c1-c1c(C2Oc3cc(O)cc(O)c3CC2OC(=O)c2cc(O)c(O)c(O)c2)cc(O)c(O)c1O)c1cc(O)c(O)c(O)c1 (centres undefined)	11µM*	-2%
CC1CC2CC(=O)C3CCCN4CCCC2[C@]34C1 (some centres undefined)	-11%	-4%
CN(C)CCC=C1c2ccccc2C=Cc2ccccc21	11µM*	32µM*!
C[C@]12CC[C@H](O)C[C@H]1CC[C@@H]1[C@@H]2CC[C@]2(C)[C@@H](c3ccc(=O)oc3)C[C@H]3O[C@]132	2.5µM*	2.8µM*
Cc1oc(-c2ccccc2NC(=O)C2CCCO2)nc1CNC(=O)c1[nH]c2c(C)ccc(C)c2c1C (centres undefined)	-28%	-11%
COc1ccc(COC(=O)NN=C2C[C@@H](O)[C@@H](O)[C@@H]3[C@H]4C(=O)N(c5ccc(F)cc5F)C(=O)[C@@H]4CC[C@H]23)cc1	30%[8.59 µM]	1.3µM*
Cc1cccc(CNC(=O)c2cnn(-c3nccc(-c4cccs4)n3)c2C(C)C)n1	-26%	-23%
COc1cccc2c1C1(CCCCC1)CC2NC(=O)C(F)(F)F (centres undefined)	-15%[8.59 µM]	-11%[8.59 µM]
CCCCCCCCCCCCCCCC[N+](C)(C)Cc1ccccc1	25µM*	?
CCOC(=O)C1=C(C)NC(C)=C(C(=O)OC)[C@@H]1c1cccc([N+](=O)[O-])c1	-21%[17.8 µM]	-3%[17.8 µM]
c1ccc2c(c1)OCC(C1=NCCN1)O2 (centres undefined)	14µM*	?
O=C(O)c1cc(N(Cc2ccccc2O)Cc2cc(O)ccc2O)ccc1O	20µM*!	?
COC(=O)[C@H]1O[C@@H](c2cc(OC)c(C)c(OC)c2O)[C@H](C)[C@@H](O)[C@@H]1C	32%[8.59 µM]	·
SMILES	MARV entry inh	Lassa entry
COC(C)(C)CCCC(C)C/C=C/C(C)=C/C(=O)OC(C)C (centres undefined)	15%	14µM*!
CS(=O)(=O)c1ccc(Cn2c3c(c4cc(F)cc(F)c42)CCC[C@H]3CC(=O)O)cc1	24%	-23%
CN1CCC(C(=O)Nc2n[nH]c3nnc(-c4ccccc4)cc23)CC1	?	16%
O=C(NN=C1C[C@@H](O)[C@H](O)[C@H]2[C@@H]3C(=O)N(C[C@@H]4CCCO4)C(=O)[C@@H]3CC[C@@H]12)OCc1ccccc1	-5%[8.59 µM]	·
CC(NCCc1ccc(O)cc1)C(O)c1ccc(O)cc1 (centres undefined)	7%	-23%
Cn1c(SCC2CCCO2)nnc1C1CCN(Cc2ccco2)CC1 (centres undefined)	3%	-7%
COC(=O)c1csc(C(=O)c2c[nH]c3ccccc23)n1	-2%	-1%
CCC1CN2CCc3cc(OC)c(OC)cc3C2CC1CC1NCCc2cc(OC)c(OC)cc21 (centres undefined)	5µM*	5.6µM*
COc1ccc(CN2C[C@H](COCc3ccccc3)Oc3cccc(N4CCCC4)c3S2(=O)=O)cc1	-10%	·
CCCN(CCC)C(=O)C(CCC(=O)OCCCN1CCN(CCOC(=O)Cc2c(C)n(C(=O)c3ccc(Cl)cc3)c3ccc(OC)cc23)CC1)NC(=O)c1ccccc1 (centres undefined)	14µM*	22µM*
Nc1c2ccccc2nc2ccccc12 (tested in a mixture with another compound)	7.1µM*	-7%
Oc1ccc(C2Oc3cc(O)cc(O)c3CC2O)cc1 (centres undefined)	-4%	-4%
O=S1(=O)C=CCN1	23%	12%
Cc1cccc(-c2cccc(C(=O)N3CCc4c(cnc(C)c4CNC(=O)c4cncs4)C3)c2)c1	?	-24%
C[C@H]1OC(=O)CC[C@@H]2[C@]1(C)CCC1[C@@]2(C)CC[C@@]2(C)C3CC(C)(C)CC[C@]3(CO)CC[C@]12C (some centres undefined)	-9%	-4%
CCCCCCCCCCCCCCCCCC(=O)[O][Al]	13%	0%
Nc1nc(Cl)nc2c1ncn2[C@@H]1O[C@H](CO)[C@@H](O)[C@@H]1F	2.5µM*	?
COc1ccc(NC(=O)C2CC23CCN(Cc2cccc4ncccc24)CC3)cc1Cl (centres undefined)	1%	-29%
COC(=O)[C@@H]1CCCN1C(=O)c1c(OC)cc(=O)n2c1CCN(Cc1ccc3cccnc3c1)CC2	3%	-16%
C[N+]1(C)[C@@H]2CC[C@H]1CC(OC(=O)c1c[nH]c3ccccc13)C2 (some centres undefined)	6%	-8%
CCOc1cc(N)c(Cl)cc1C(=O)NCC1CN(Cc2ccc(F)cc2)CCO1 (centres undefined)	11%	-1%
COc1cc(OC)c2c(=O)c(-c3ccccc3)coc2c1	44%	4%
Cc1cccc(CN2CCN(C(c3ccccc3)c3ccc(Cl)cc3)CC2)c1 (centres undefined)	7.1µM*	?
O=C(CCCN1CCC(n2c(=S)[nH]c3ccccc32)CC1)c1ccc(F)cc1	?	-20%
O=C(c1ccc2c(c1)OCO2)N(Cc1cc2ccc(F)cc2nc1N1CCC(O)CC1)CC1CCCO1 (centres undefined)	?	-30%
SMILES	MARV entry inh	Lassa entry
CCc1cc(Cl)c(OC)c(C(=O)NC[C@@H]2CCCN2CC)c1O	4.5µM*	?
C#CCN1C(=O)[C@]2(OCCC=C[C@@H]2C)c2cc(OC)ccc21	9%[8.59 µM]	5%[8.59 µM]
C=C(C)C[C@@]1(c2ccccc2)Oc2ccccc2C2=NCCN=C21	-21%[8.59 µM]	7%[8.59 µM]
O=S1(=O)N[C@H](Cc2ccccc2)COc2cc(Br)ccc21	20%	·
CC(C)[C@H](NC(=O)[C@H](CCC(=O)O)NC(=O)[C@H](Cc1ccccc1)NC(=O)[C@H](C)NC(=O)[C@@H](N)Cc1ccc(O)cc1)C(=O)N[C@H](C(=O)NCC(N)=O)C(C)C	1%	-13%
CC(=O)O[C@]1(C(C)=O)CC[C@@H]2[C@@H]3C=C(Cl)C4=CC(=O)[C@H]5C[C@@H]5[C@]4(C)[C@H]3CC[C@]21C	-11%[17.8 µM]	3%[17.8 µM]
O=C(NCc1ccccc1)c1ccc(-c2ccccc2C(F)(F)F)o1	34%	11µM*

Compound activity from PubChem.
